# According to the OligoGym collection:
# Target: SHOC2
# Assay: pooled miR-30 sensor sort-seq; sequence = guide strand
# Details: shRNA
# Note: reference of the scale not given here.
row,Sequence,sensor-assay potency score (higher = more potent)
1,TTCTCTTCTAGATCCAACTCTC,-0.213
2,TTACTTAATACTTTTGCTCTGG,0.139
3,TTGTGAGCTACATCCAGCGTAA,0.0478
4,TATATCTAACTATACTACCTCT,-0.42
5,TGAATTTTCACTTAGAGCCAGT,-0.612
6,TCCAACTCTCTTAACTTCCTAA,-0.798
7,TTGATTGTGAGCTACATCCAGC,-0.412
8,TTGATCGTATTGTCAACTGAAA,-1.19
9,TTTGATCGTATTGTCAACTGAA,0.487
10,TATGTGTATAGATCTCTTGGAT,-0.313
11,TATCTAACTATACTACCTCTGT,-0.264
12,TTTGTTCTCTTCTAGATCCAAC,-0.823

# Target: SHOX2
# Assay: as above
# Details: shRNA
row,Sequence,sensor-assay potency score (higher = more potent)
1,TTTTCTTGTTTTCTACATTTAG,-1.51
2,TTTGCGATCTTTCAGCTCCGGG,-1.2
3,TTTCTACATTTAGCTCTTCGAT,-1.28
4,TTCTTGCTGGTGGTCTTGGCGG,-1.37
5,TTCTATGCAAGAGTCCATCGTT,0.114
6,TACATTTAGCTCTTCGATTTTG,-1.22
7,TTTATGGAGTTGATTTTCTTGT,-0.402
8,TTCTACATTTAGCTCTTCGATT,-0.898
9,TCCAGGGTGAAATTGGTCCGAC,-1.19
10,TATGAGAACACCTTTATGGAGT,-0.114
11,TTTGAAACCAAACCTGCACTCG,-0.285
12,TTGCGATCTTTCAGCTCCGGGG,-1.14

# Target: SHROOM4
# Assay: as above
# Details: shRNA
row,Sequence,sensor-assay potency score (higher = more potent)
1,TAGCTTGACAAGTCCAGTGCTG,-0.0975
2,TTTGCTTGCAAAACATTCTGAG,0.464
3,TAGTGGTTGAAGAACAGTCCGT,-0.287
4,TTGAAGAGCTTGTCTCTGGGGC,0.543
5,TAGAGCTCCTTGAACACTGCAG,0.417
6,TTCATCTTGACAAAGTGCTGGT,0.618
7,TTATTCGTCCCTCTAAGCCTGT,-0.267
8,TATCAGTACCAACTTCTCCTGG,-0.376
9,TTGAAGAACAGTCCGTGGCTTG,-0.301
10,TTTCTGAACTGAAATACTGGGG,-0.0667
11,TTTCATCTTGACAAAGTGCTGG,0.237
12,TTGCTTGCAAAACATTCTGAGT,-1.21

# Target: SIAE
# Assay: as above
# Details: shRNA
row,Sequence,sensor-assay potency score (higher = more potent)
1,TAATCCATCAGTAAACTGCATT,-1.07
2,TTTCACACTGGTCACTTTCTTC,-0.603
3,TAGACAACTCCCTTGTAGCATT,-0.9
